According to the supplement of paper PMC9135407:
“And” between values parts separate entries of the source, which are not always exact repeats. Equal entries are not always repeated. Structures can show the parent of a compound that is named as a salt. In all, about 5,800 compounds went through this assay and about 620 (11%) showed activity. The sample holds actives, similar compounds and a random draw of the others, so the mix is not that of the screen. Unmarked numbers belong to inactive results.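 Rule for the calls: active = score above a cut-off or among the top three wells of a plate; in these data no inactive exceeds 0.85.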

Test system: primary human hepatic stellate cells (donor 1)
Experiment: scaled lipid accumulation score (0 = DMSO-like, 1 = nortriptyline-like); higher = stronger HSC inactivation (lipid re-accumulation), active = hit call of the paper
Conditions: 48 h
Procedure: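 Primary lipid accumulation screen in primary human hepatic stellate cell myofibroblasts (donor 1, passage 8) in 384-well plates. 100 nL of library compound was pin-transferred into 30 µL medium in duplicate, and cells were treated for 48 h. The 'Scaled' score combines distance from plate baseline, toxicity and reproducibility penalties, and is normalised to nortriptyline (positive) and DMSO (negative) controls on each plate. A hit is defined as scaled >0.85 or among the top 3 wells per plate.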

[1] = library stock concentration: 1 mM
[2] = library stock concentration: 10 mM
[3] = library stock concentration: 3.33 mM
[4] = library stock concentration: 6.3 mM

SMILES: CCCCCCCC(=O)OC[C@H](CO)OC(=O)CCCCCCC [1,2-Dioctanoyl-SN-glycerol]
- scaled lipid accumulation score [1]: ≤ -0.021

SMILES: CCCCCCCC(=O)OC[C@H](CO)OC(=O)CCCCCCC [1,2-Dioctanoyl-sn-glycerol]
- scaled lipid accumulation score [1]: 0.009

SMILES: COc1ccc(NC(=O)c2ccc(-c3ccc(-c4noc(C)n4)cc3C)cc2)cc1OCCN(C)C
- scaled lipid accumulation score [2]: 0.491

SMILES: Cc1ccc(NC(=O)c2cccc(N(C)C)c2)cc1NC(=O)c1ccc(O)cc1
- scaled lipid accumulation score [2]: ≤ -0.004

SMILES: Br.Br.CN(C)CCCc1cc(C(=O)Nc2ccc(-c3ccncc3)cc2)ccc1O
- scaled lipid accumulation score [2]: 1.13 (active)

SMILES: CC(C)CCCC(C)N (centres undefined) [Octodrine]
- scaled lipid accumulation score (library stock concentration: 15.5 mM): 0.024

SMILES: CCC(CC)CC1(C(=O)Nc2ccccc2SC(=O)C(C)C)CCCCC1
- scaled lipid accumulation score [3]: ≤ 0
- scaled lipid accumulation score [2]: ≤ 0

SMILES: Cc1nc(-c2ccc(C(F)(F)F)cc2)sc1C(=O)NCc1ccc(OC(C)(C)C(=O)O)cc1
- scaled lipid accumulation score [1]: ≤ 0

SMILES: CN(C)CC/C=C1/c2ccccc2COc2ccc(CC(=O)O)cc21 [Olopatadine HCl]
- scaled lipid accumulation score [3]: ≤ 0
- scaled lipid accumulation score [2]: ≤ 0

SMILES: CN(C)CCC1(c2ccc(Cl)cc2)Cc2ccccc2C(=O)O1 (centres undefined)
- scaled lipid accumulation score [2]: 0.575

SMILES: CN(C)CC/C=C1/c2ccccc2COc2ccc(CC(=O)O)cc21
- scaled lipid accumulation score [2]: ≤ 0

SMILES: CN(C)CC/C=C1/c2ccccc2COc2ccccc21.Cl [Doxepin hydrochloride]
- scaled lipid accumulation score [4]: 1.34 (active)

SMILES: CN(C)CCC=C1c2ccccc2CCc2ccccc21 [Annoyltin]
- scaled lipid accumulation score [2]: 0.841

SMILES: CN(C)CC/C=C1/c2ccccc2COc2ccc(CC(=O)O)cc21 [Olopatadine]
- scaled lipid accumulation score (library stock concentration: 5.9 mM): ≤ -0.006

SMILES: C(=C/CCN(C)C)(/c1c2cccc1)\c3c(cccc3)CC2.Cl [Amitriptyline hydrochloride]
- scaled lipid accumulation score [2]: 1.11 (active)

SMILES: CN(C)CCC=C1c2ccccc2CCc2ccccc21 [Amitriptyline hydrochloride]
- scaled lipid accumulation score (library stock concentration: 6.4 mM): 0.347
- scaled lipid accumulation score [2]: 0.6

SMILES: CN(C)CCC=C1c2ccccc2CCc2ccccc21 [Amitryptiline hydrochloride]
- scaled lipid accumulation score: 0.821

SMILES: CN(C)CCC=C1c2ccccc2CCc2ccccc21.Cl [Amitriptyline HCl]
- scaled lipid accumulation score [2]: 0.863 (active)

SMILES: CN(C)CCC=C1c2ccccc2CCc2ccccc21 [Amitriptyline HCl]
- scaled lipid accumulation score [3]: 0.187

SMILES: CN(C)CCC=C1c2ccccc2COc2ccccc21 [Doxepin]
- scaled lipid accumulation score [2]: 0.731

SMILES: CN(C)CCC=C1c2ccccc2COc2ccccc21 [Doxepin hydrochloride]
- scaled lipid accumulation score: 0.633
- scaled lipid accumulation score [2]: 0.495 and 0.707 and 0.72

SMILES: C[C@H]1[C@H](OC(=O)CCC(=O)O)O[C@@H]2O[C@@]3(C)CC[C@H]4[C@H](C)CC[C@@H]1[C@@]24OO3 [Artesunate]
- scaled lipid accumulation score [3]: 0.009
- scaled lipid accumulation score (library stock concentration: 5.2 mM): ≤ 0
- scaled lipid accumulation score [2]: ≤ 0

SMILES: C[C@H]1[C@H](OC(=O)CCC(=O)O)O[C@@H]2O[C@@]3(C)CC[C@H]4[C@H](C)CC[C@@H]1[C@@]24OO3
- scaled lipid accumulation score [2]: ≤ 0

SMILES: C/C=C/C/C=C/CCC(=O)[C@H]1O[C@H]1C(N)=O [Cerulenin]
- scaled lipid accumulation score [1]: ≤ 0
- scaled lipid accumulation score (library stock concentration: 22.4 mM): 0.518

SMILES: CCCCCC(O)C=CC1C=CC(=O)C1CCCCCCC(=O)O (centres undefined) [8-iso Prostaglandin A1]
- scaled lipid accumulation score [1]: ≤ 0

SMILES: CCCCCC(O)C=CC1C=CC(=O)C1CCCCCCC(=O)O (stereo not drawn) [15-epi Prostaglandin A1]
- scaled lipid accumulation score [1]: ≤ 0

SMILES: N[C@@H](Cc1c[nH]cn1)C(=O)O [L-Histidine hydrochloride]
- scaled lipid accumulation score [2]: ≤ -0.07

SMILES: COC1=CC(=O)C=C(OC)C1=O [2,6-dimethoxyquinone]
- scaled lipid accumulation score [2]: 0.299

SMILES: CC(C)NCC(O)c1ccc(O)c(O)c1 (single isomer, unassigned; (-)) [(-)-Isoproterenol hydrochloride]
- scaled lipid accumulation score: ≤ 0
- scaled lipid accumulation score [2]: ≤ -0.055

SMILES: CC[C@H]1C(=O)OC[C@@H]1Cc1cncn1C [Isopilocarpine nitrate]
- scaled lipid accumulation score [2]: ≤ 0

SMILES: COc1cccc(OC)c1OCCNCC1CSc2ccccc2O1 (centres undefined) [Benoxathian hydrochloride]
- scaled lipid accumulation score [2]: 0.629

SMILES: CC1(C)CC(Nc2nccc(-c3cnn(-c4ccccc4)c3)n2)CC(C)(C)N1
- scaled lipid accumulation score [2]: 0.799 (active)

SMILES: CCCn1ncc(-c2ccnc(NC3CC(C)(C)NC(C)(C)C3)n2)c1C
- scaled lipid accumulation score [2]: 0.86 (active)

SMILES: C[C@@H]1O[C@@H](O[C@H]2[C@H](Oc3cc(O)c(C(=O)CCc4ccc(O)cc4)c(O)c3)O[C@H](CO)[C@@H](O)[C@@H]2O)[C@H](O)[C@H](O)[C@H]1O [Naringin Dihydrochalcone]
- scaled lipid accumulation score [3]: ≤ 0
- scaled lipid accumulation score [2]: 0.078

SMILES: O=C(O)CCC/C=C\C[C@@H]1CO[C@H](C(F)(F)F)O[C@@H]1c1ccccc1O
- scaled lipid accumulation score [2]: ≤ 0

SMILES: CCCCCCCC/C=C\CCCCCCCC(=O)OC[C@H](CO)OC(=O)CCCCCCC/C=C\CCCCCCCC [1,2-Dioleoyl-sn-glycerol]
- scaled lipid accumulation score [1]: ≤ 0

SMILES: CCN(CC)CCCC(C)Nc1c2ccc(Cl)cc2nc2ccc(OC)cc12 (centres undefined) [Quinacrine dihydrochloride dihydrate]
- scaled lipid accumulation score: 0.288

SMILES: CCN(CC)CCCC(C)Nc1c2ccc(Cl)cc2nc2ccc(OC)cc12 (centres undefined) [Quinacrine 2HCl dihydrate]
- scaled lipid accumulation score (library stock concentration: 5 mM): 0.876 (active)

SMILES: CCN(CC)CCCC(C)Nc1c2ccc(Cl)cc2nc2ccc(OC)cc12 (centres undefined) [Quinacrine 2HCl]
- scaled lipid accumulation score [3]: 0.307
- scaled lipid accumulation score [2]: 0.325

SMILES: CCN(CC)CCCC(C)Nc1c2ccc(Cl)cc2nc2ccc(OC)cc12 (centres undefined) [Quinacrine dihydrochloride]
- scaled lipid accumulation score [2]: 0.536

SMILES: CCN(CC)CCCC(C)Nc1nc(C)cc(Nc2ccc3nc(C)cc(N)c3c2)n1 (centres undefined)
- scaled lipid accumulation score [3]: ≤ -0.009
- scaled lipid accumulation score [2]: 0.217 and 0.086

SMILES: CCN(CC)CCCC(C)Nc1c2ccc(Cl)cc2nc2ccc(OC)cc12 (centres undefined) [Quinacrine hydrochloride]
- scaled lipid accumulation score [2]: 0.586

SMILES: c1ccc(-c2[nH]ncc2-c2ccnc3ccccc23)nc1
- scaled lipid accumulation score [1]: ≤ 0
- scaled lipid accumulation score [2]: ≤ -0.001

SMILES: CC1=C(/C=C/C(C)=C/C=C/C(C)=C/CO)C(C)(C)CCC1 [Retinol]
- scaled lipid accumulation score (library stock concentration: 7 mM): ≤ 0
- scaled lipid accumulation score [2]: ≤ 0

SMILES: NC(=O)c1cc[n+](CC2=C(C(=O)[O-])N3C(=O)[C@@H](NC(=O)Cc4cccs4)[C@H]3SC2)cc1 [Cefalonium]
- scaled lipid accumulation score: ≤ 0

SMILES: O=NN(CCCl)C(=O)NC1CCCCC1 [Lomustine]
- scaled lipid accumulation score [3]: 0.044
- scaled lipid accumulation score (library stock concentration: 8.6 mM): 0.014
- scaled lipid accumulation score [2]: ≤ 0

SMILES: CN1CCC(OC(c2ccccc2)c2ccccc2)CC1 [Diphenylpyraline hydrochloride]
- scaled lipid accumulation score: 0.332
- scaled lipid accumulation score [4]: 0.256
- scaled lipid accumulation score [2]: 0.235

SMILES: CN1[C@@H]2CC[C@H]1C[C@@H](OC(=O)C(O)c1ccccc1)C2 (mixture of isomers) [Homatropine hydrobromide (R,S)]
- scaled lipid accumulation score: 0.043

SMILES: CN1[C@@H]2CC[C@H]1C[C@@H](OC(c1ccccc1)c1ccccc1)C2 [Benztropine mesylate]
- scaled lipid accumulation score [3]: 0.003

SMILES: CN1[C@@H]2CC[C@H]1C[C@@H](OC(c1ccccc1)c1ccccc1)C2 [Benztropine]
- scaled lipid accumulation score (library stock concentration: 4.9 mM): 0.193
- scaled lipid accumulation score [2]: 0.38

SMILES: C1[C@@H](N(C)[C@@H]2C1)C[C@@H](OC(c3ccccc3)c4ccccc4)C2.CS(O)(=O)=O (some centres undefined) [Benztropine mesylate]
- scaled lipid accumulation score [2]: 0.873 (active)

SMILES: CN1C2CCC1CC(OC(c1ccccc1)c1ccccc1)C2.CS(=O)(=O)O (centres undefined) [Benztropine mesylate]
- scaled lipid accumulation score [2]: 1.05 (active)

SMILES: CN1[C@@H]2CC[C@H]1C[C@@H](OC(=O)C(O)c1ccccc1)C2 (mixture of isomers) [DL-Homatropine hydrobromide]
- scaled lipid accumulation score [2]: 0.242

SMILES: CN1[C@@H]2CC[C@H]1C[C@@H](OC(c1ccccc1)c1ccccc1)C2 [Cogentin Mesylate]
- scaled lipid accumulation score [2]: 0.598

SMILES: CN1C2CCC1CC(OC(=O)C(O)c1ccccc1)C2 (centres undefined) [Homatropine Bromide]
- scaled lipid accumulation score [3]: ≤ 0
- scaled lipid accumulation score [2]: ≤ -0.001

SMILES: CN1C2CCC1CC(OC(=O)C(O)c1ccccc1)C2 (centres undefined) [Homatropine bromide]
- scaled lipid accumulation score [2]: ≤ 0

SMILES: CCOC(=O)Nc1cc(-c2ccc(C)c(NS(C)(=O)=O)c2)nn2c(C)nnc12 [Bromosporine]
- scaled lipid accumulation score [3]: 0.166
- scaled lipid accumulation score [2]: 0.621

SMILES: CCCCCCCCCCCCCCCCOC[C@H](CO)OC(C)=O [Hexadecyl Acetyl Glycerol]
- scaled lipid accumulation score [1]: ≤ 0

SMILES: CNC(=O)c1c(F)cccc1Nc1nc(Nc2cc3c(cc2OC)CCN3C(=O)CN(C)C)nc2[nH]ccc12 [listing 1 of 2 here]
- scaled lipid accumulation score [2]: 0.776

SMILES: CNC(=O)c1c(F)cccc1Nc1nc(Nc2cc3c(cc2OC)CCN3C(=O)CN(C)C)nc2[nH]ccc12 [listing 2 of 2 here]
- scaled lipid accumulation score [3]: 0.98 (active)

SMILES: CNC(=O)c1ccccc1Nc1nc(Nc2ccc(N3CCOCC3)cc2OC)ncc1Cl
- scaled lipid accumulation score (library stock concentration: 80 uM): ≤ -0.016
- scaled lipid accumulation score (library stock concentration: 400 uM): ≤ -0.016
- scaled lipid accumulation score (library stock concentration: 2 mM): ≤ -0.016
- scaled lipid accumulation score [3]: ≤ 0
- scaled lipid accumulation score [2]: ≤ 0 and ≤ -0.016

SMILES: O=C(c1ccc2c(c1)OCCO2)N1CCCCC1
- scaled lipid accumulation score [2]: ≤ -0.07

SMILES: COC(=O)C1=CC[C@@]23CC[C@@H]([C@@](C)(/C=C/C=C(\C)C(=O)O)OC2=O)[C@@]3(OC(C)=O)CC1 [Pseudolaric Acid B]
- scaled lipid accumulation score [1]: ≤ 0

SMILES: CCCC[C@H](C)C[C@H](O)/C=C/[C@H]1[C@H](O)CC(=O)[C@@H]1CCCCC(CC(=O)O)OC (some centres undefined) [3-methoxy Limaprost]
- scaled lipid accumulation score [1]: 0.012

SMILES: CCCCCC(=O)OC[C@H](CO)OC(=O)CCCCC [1,2-Dihexanoyl-sn-glycerol]
- scaled lipid accumulation score [1]: 0.007
